Data reported in PubChem BioAssay (NCI).
Compounds without any hit were thinned out: in the full panel of roughly 79,000, 15% have a hit. Active and inactive are the calls of the source. Cut-off read from the data, not from the text of the source: active = growth inhibition above about 70%; inactive = the rest.

Tests used:
[1] = NCI Yeast Anticancer Drug Screen. Data for the rad52 strain (AID 147);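 note: 0% = growth of vehicle-treated control cultures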; conditions: S. cerevisiae rad52 mutant growth inhibition, hits give high values
In short: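 Genetically altered yeast (DNA damage repair defect) treated with compound; inhibition calculated relative to vehicle.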

[2] = NCI Yeast Anticancer Drug Screen. Data for the wt1 strain (AID 149);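 note: 0% = growth of vehicle-treated wt1 cultures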; conditions: S. cerevisiae wt1 strain (SPY 50644) growth inhibition, hits give high values
In short: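 Each compound is tested on wt1 yeast and the loss of growth versus vehicle gives the inhibition value.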

[3] = NCI Yeast Anticancer Drug Screen. Data for the rad50EPP+ strain (AID 151);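 note: 0% = growth of vehicle-treated control cultures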; conditions: S. cerevisiae rad50 mutant strain, hits give high values
In short: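 Strain rad50EPP+; compound exposure; % growth inhibition vs vehicle.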

[4] = NCI Yeast Anticancer Drug Screen. Data for the rad50 strain (AID 155);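 note: 0% = growth of vehicle-only cultures of the same strain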; conditions: S. cerevisiae rad50 strain growth inhibition, hits give high values
In short: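 Vehicle-treated cultures provide the reference for the growth inhibition reported for compound-exposed, repair-deficient yeast.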

[5] = NCI Yeast Anticancer Drug Screen. Data for the mec2-1 strain (AID 157); conditions: S. cerevisiae mec2-1 strain, hits give high values
In short: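 Cells of the genetically defined mec2-1 yeast strain are incubated with test compound. Inhibition of growth is calculated against vehicle-treated controls.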

[6] = NCI Yeast Anticancer Drug Screen. Data for the rad14 strain (AID 159);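 note: 0% = growth of vehicle-treated control cultures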; conditions: S. cerevisiae rad14 strain growth inhibition, hits give high values
In short: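 Inhibition of growth is reported for a repair-deficient yeast mutant following compound treatment, calculated relative to cultures that received vehicle.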

[7] = NCI Yeast Anticancer Drug Screen. Data for the sgs1 mgt1 strain (AID 161);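 note: 0% = growth of cultures given vehicle only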; conditions: S. cerevisiae sgs1 mgt1 strain, hits give high values
In short: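 Test agents were incubated with a DNA-repair-mutant yeast strain. Growth was then read and compared against vehicle-treated controls.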

[8] = NCI Yeast Anticancer Drug Screen. Data for the CLN2oe strain (AID 163);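 note: 0% = growth of vehicle-only control cultures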; conditions: S. cerevisiae CLN2oe strain, hits give high values
In short: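 Strain altered in cell-cycle control, incubated with compound; growth compared to solvent-treated controls.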

[9] = NCI Yeast Anticancer Drug Screen. Data for the cln2 rad14 strain (AID 165);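 note: 0% = growth equal to vehicle treated cultures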; conditions: S. cerevisiae cln2 rad14 strain, hits give high values
In short: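 The screen exposed genetically defined yeast (cln2 rad14) to test compounds and scored growth inhibition relative to vehicle-treated controls.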

[10] = NCI Yeast Anticancer Drug Screen. Data for the bub3 strain (AID 167); conditions: S. cerevisiae bub3 mutant strain, hits give high values
In short: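 Mutant yeast screening strain plus compound; vehicle-treated cultures serve as the 0% inhibition reference.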

[11] = NCI Yeast Anticancer Drug Screen. Data for the wt2 strain (AID 169); conditions: S. cerevisiae wt2 strain growth inhibition, hits give high values
In short: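 Steps: yeast strain treated with compound; growth recorded; inhibition calculated relative to cultures given vehicle alone.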

[12] = NCI Yeast Anticancer Drug Screen. Data for the mlh1 strain (AID 171);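 note: 0% = growth of vehicle-treated control cultures of the same strain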; conditions: S. cerevisiae mlh1 strain growth inhibition, hits give high values
In short: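 Yeast screen: mutant strain plus compound, growth scored against vehicle control wells.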

[13] = NCI Yeast Anticancer Drug Screen. Data for the sgs1 strain (AID 173);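 note: 0% = growth of vehicle-only control cultures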; conditions: S. cerevisiae sgs1 mutant, hits give high values
In short: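 Inhibition of yeast growth served as the measure. The mutant strain was treated with each compound, and growth was normalised to cultures receiving vehicle alone.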

[14] = NCI Yeast Anticancer Drug Screen. Data for the mlh1 rad18 strain (AID 175); conditions: S. cerevisiae mlh1 rad18 strain growth inhibition, hits give high values
In short: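 Compound-treated yeast growth, normalised to vehicle controls. Strain bears defined DNA repair mutations.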

[15] = NCI Yeast Anticancer Drug Screen. Data for the rad18 strain (AID 177); conditions: S. cerevisiae rad18 mutant growth inhibition, hits give high values
In short: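 Inhibition values reflect reduced yeast growth compared with vehicle-treated controls, using a strain engineered with a DNA damage repair defect.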

[16] = at 5.0 µM (retest, dose inferred, filed as 0.5)
[17] = at 50.0 µM (retest, dose inferred, filed as 5.0)

Measured: growth inhibition

NP1(Oc2ccc(F)cc2)=NP(N)(Oc2ccc(F)cc2)=NP(Oc2ccc(F)cc2)(Oc2ccc(F)cc2)=N1 (stereo unspecified)
inactive: [1]; at 1.2 µM -1% | [1]; at 3.7 µM 7% | [2]; at 1.2 µM -2% | [2]; at 3.7 µM 0% | [2]; at 11.0 µM 20% | [2]; at 33.0 µM 41% | [2]; at 100.0 µM 48% | [3]; at 1.2 µM -6% | [3]; at 3.7 µM -2% | [3]; at 11.0 µM 2% | [3]; at 33.0 µM 4% | [3]; at 100.0 µM 1% | [4]; at 1.2 µM 4% | [4]; at 3.7 µM 5% | [4]; [16] 21% | [4]; [17] 64% | [5]; at 1.2 µM 1% | [5]; at 3.7 µM 3% | [5]; [16] 12% | [5]; at 11.0 µM 26% | [5]; at 33.0 µM 28% | [5]; [17] 19% | [6]; at 1.2 µM -2% | [6]; at 3.7 µM 1% | [6]; at 11.0 µM 6% | [6]; at 33.0 µM 15% | [7]; [16] 1% | [7]; [17] 28% | [8]; at 1.2 µM 0% | [8]; at 3.7 µM -3% | [8]; at 11.0 µM 17% | [8]; at 33.0 µM 53% | [9]; [16] 5% | [9]; [17] 54% | [10]; at 1.2 µM 1% | [10]; at 3.7 µM -1% | [10]; [16] 8% | [10]; at 11.0 µM 53% | [10]; at 33.0 µM 23% | [10]; [17] 35% | [11]; at 1.2 µM 0% | [11]; at 3.7 µM 7% | [11]; at 11.0 µM -1% | [11]; at 33.0 µM 22% | [11]; at 100.0 µM 50% | [12]; at 1.2 µM 0% | [12]; at 3.7 µM -2% | [12]; at 11.0 µM 1% | [12]; at 33.0 µM 15% | [13]; at 1.2 µM -3% | [13]; at 3.7 µM 0% | [13]; at 11.0 µM 12% | [13]; at 33.0 µM 51% | [14]; [16] 17% | [15]; at 1.2 µM -1% | [15]; at 3.7 µM 14% | [15]; at 11.0 µM 63%
active: [1]; at 11.0 µM 74% | [1]; at 33.0 µM 71% | [1]; at 100.0 µM 96% | [4]; at 11.0 µM 95% | [4]; at 33.0 µM 96% | [4]; at 50.0 µM 94.8% | [4]; at 100.0 µM 96% | [5]; at 50.0 µM 84.7% | [5]; at 100.0 µM 94% | [6]; at 100.0 µM 88% | [7]; at 50.0 µM 97.9% | [8]; at 100.0 µM 94% | [9]; at 50.0 µM 97% | [10]; at 50.0 µM 87.5% | [10]; at 100.0 µM 96% | [12]; at 100.0 µM 84% | [13]; at 100.0 µM 95% | [14]; [17] 86% | [14]; at 50.0 µM 88.2% | [15]; at 33.0 µM 83% | [15]; at 100.0 µM 97%

CC1C(C#N)(C#N)C(C#N)=C(N)C1(Cl)[N+](=O)[O-] (stereo unspecified)
active: [1]; at 100.0 µM 85% | [3]; at 33.0 µM 78% | [3]; at 100.0 µM 85% | [4]; [17] 78% | [4]; at 50.0 µM 77.5% | [4]; at 100.0 µM 76% | [5]; [17] 85% | [5]; at 50.0 µM 77.4% | [5]; at 100.0 µM 81% | [7]; [17] 78% | [7]; at 50.0 µM 76% | [8]; at 100.0 µM 88% | [10]; [17] 86% | [10]; at 50.0 µM 73.8% | [10]; at 100.0 µM 84% | [11]; at 100.0 µM 92% | [12]; at 100.0 µM 89% | [13]; at 100.0 µM 90% | [14]; [17] 94% | [15]; at 100.0 µM 87%
inactive: [1]; at 1.2 µM 3% | [1]; at 3.7 µM 33% | [1]; at 11.0 µM 35% | [1]; at 33.0 µM 56% | [2]; at 1.2 µM 10% | [2]; at 3.7 µM 9% | [2]; at 11.0 µM 8% | [2]; at 33.0 µM 22% | [2]; at 100.0 µM 55% | [3]; at 1.2 µM 19% | [3]; at 3.7 µM 37% | [3]; at 11.0 µM 55% | [4]; at 1.2 µM 4% | [4]; at 3.7 µM 26% | [4]; [16] 24% | [4]; at 11.0 µM 29% | [4]; at 33.0 µM 40% | [5]; at 1.2 µM 0% | [5]; at 3.7 µM 30% | [5]; [16] 11% | [5]; at 11.0 µM 32% | [5]; at 33.0 µM 41% | [6]; at 1.2 µM 1% | [6]; at 3.7 µM 8% | [6]; at 11.0 µM 15% | [6]; at 33.0 µM 28% | [6]; at 100.0 µM 67% | [7]; [16] 11% | [8]; at 1.2 µM 19% | [8]; at 3.7 µM 39% | [8]; at 11.0 µM 48% | [8]; at 33.0 µM 53% | [9]; [16] -5% | [9]; [17] 30% | [9]; at 50.0 µM 65.8% | [10]; at 1.2 µM 12% | [10]; at 3.7 µM 12% | [10]; [16] 20% | [10]; at 11.0 µM 20% | [10]; at 33.0 µM 49% | [11]; at 1.2 µM -1% | [11]; at 3.7 µM 7% | [11]; at 11.0 µM 22% | [11]; at 33.0 µM 58% | [12]; at 1.2 µM 11% | [12]; at 3.7 µM 28% | [12]; at 11.0 µM 45% | [12]; at 33.0 µM 68% | [13]; at 1.2 µM 28% | [13]; at 3.7 µM 20% | [13]; at 11.0 µM 37% | [13]; at 33.0 µM 61% | [14]; [16] 19% | [14]; at 50.0 µM 48% | [15]; at 1.2 µM 14% | [15]; at 3.7 µM 17% | [15]; at 11.0 µM 34% | [15]; at 33.0 µM 61%
